This is an account of results in PubChem BioAssay (NCI).

The structures appear in SMILES notation. “And” between values parts separate entries of the source, which are not always exact repeats. Equal entries are not always repeated. This is part of a sample that, as a whole, favours compounds with a hit. Of some 79,000 tested, about 15% had one in any assay. Unmarked numbers belong to inactive results. The source made the active and inactive calls. Cut-off read from the data, not from the text of the source: active = growth inhibition above about 70%; inactive = the rest.

A short description of assay [1]: NCI Yeast Anticancer Drug Screen. Data for the rad50 strain (AID 155).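 Note: 0% = growth of vehicle-only cultures of the same strain.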 The following applies: S. cerevisiae rad50 strain growth inhibition, stronger effect = higher value. The procedure, abridged: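 Cells are treated with compound, grown, and their growth is then scored against vehicle-only cultures of the same repair-deficient yeast strain.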
Assay [2] in a line: NCI Yeast Anticancer Drug Screen. Data for the mec2-1 strain (AID 157). The note with it: S. cerevisiae mec2-1 strain, stronger effect = higher value. The procedure, abridged:
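Mutant yeast (mec2-1) grown with compound; growth inhibition relative to vehicle control reported.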

A short description of assay [3]: NCI Yeast Anticancer Drug Screen. Data for the sgs1 mgt1 strain (AID 161).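 Note: 0% = growth of cultures given vehicle only.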 The note with it: S. cerevisiae sgs1 mgt1 strain, stronger effect = higher value. In outline: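 Percent growth inhibition was derived by comparing compound-exposed mutant yeast with vehicle-exposed cultures. The strain carries alterations in DNA damage repair.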
A short description of assay [4]: NCI Yeast Anticancer Drug Screen. Data for the cln2 rad14 strain (AID 165).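 Note: 0% = growth equal to vehicle treated cultures.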 The note with it: S. cerevisiae cln2 rad14 strain, stronger effect = higher value. In outline:
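Readout is yeast growth inhibition versus vehicle-treated controls, using a strain with cln2 and rad14 alterations exposed to compound.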

Assay [5] can be described thus: NCI Yeast Anticancer Drug Screen. Data for the bub3 strain (AID 167). The note with it: S. cerevisiae bub3 mutant strain, stronger effect = higher value. The procedure, abridged: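 Part of a panel of yeast mutants defective in DNA damage repair or cell cycle regulation. Each strain is grown with compound, and inhibition is calculated relative to solvent-treated cultures.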

The nature of assay [6]: NCI Yeast Anticancer Drug Screen. Data for the mlh1 rad18 strain (AID 175). The note with it: S. cerevisiae mlh1 rad18 strain growth inhibition, stronger effect = higher value. In outline:
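Genetically defined yeast (DNA repair-deficient) exposed to compounds; growth inhibition determined relative to vehicle.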

Where [7] appears, read: at 5.0 µM (retest, dose inferred, filed as 0.5).
Where [8] appears, read: at 50.0 µM (retest, dose inferred, filed as 5.0).

Regarding `CCC(=O)O[C@H]1CC[C@H]2[C@@H]3CCC4=C/C(=N/OC(=O)c5cccc6c(=O)c7ccccc7[nH]c56)CC[C@]4(C)[C@H]3CC[C@]12C`, the growth inhibition was 29% in assay [1] (setting [7]); 83% (active) in assay [1] (setting [8]); 53.8% in assay [1] (at 50.0 µM); 26% in assay [2] (setting [7]); 31% in assay [2] (setting [8]); 77.4% (active) in assay [2] (at 50.0 µM). The growth inhibition is -26% in assay [3] (setting [7]); 52% in assay [3] (setting [8]); 79.3% (active) in assay [3] (at 50.0 µM); -14% in assay [4] (setting [7]); 43% in assay [4] (setting [8]); 47.1% in assay [4] (at 50.0 µM). In addition, the growth inhibition in assay [5] (setting [7]) was 10%; in assay [5] (setting [8]), 66%; in assay [5] (at 50.0 µM) it was 74.4% (active); in assay [6] (setting [7]), 29%; in assay [6] (setting [8]), 40%; in assay [6] (at 50.0 µM), 17.6%.

For the molecule `COc1ccccc1/C=C(/C)[N+](=O)[O-]`, the growth inhibition was 96% (active) in assay [1] (setting [7]); 99% (active) in assay [1] (setting [8]); 99.5% (active) in assay [1] (at 50.0 µM); 35% and 21% in assay [2] (setting [7]); 99% (active) and 100% (active) in assay [2] (setting [8]); 99.8% (active) in assay [2] (at 50.0 µM). The growth inhibition was 34% and 55% in assay [3] (setting [7]); 99% (active) and 100% (active) in assay [3] (setting [8]); 99.2% (active) in assay [3] (at 50.0 µM); 13% and 12% in assay [4] (setting [7]); 99% (active) in assay [4] (setting [8]); 99.5% (active) in assay [4] (at 50.0 µM). In addition, the growth inhibition was 34% and 27% in assay [5] (setting [7]); 99% (active) and 100% (active) in assay [5] (setting [8]); 99.8% (active) in assay [5] (at 50.0 µM); 34% and -4% in assay [6] (setting [7]); 99% (active) in assay [6] (setting [8]); 99.5% (active) in assay [6] (at 50.0 µM).

On to `Cc1cc(N(C)C)c2ccccc2[n+]1CCCCCCCCCC[n+]1c(C)cc(N(C)C)c2ccccc21`, for which the growth inhibition in assay [1] (setting [7]) was 92% (active); in assay [1] (setting [8]) it was 98% (active); in assay [1] (at 50.0 µM), 89.1% (active); in assay [2] (setting [7]) it was 98% (active); in assay [2] (setting [8]) it was 99% (active); in assay [2] (at 50.0 µM) it was 91.8% (active). Further, the growth inhibition in assay [3] (setting [7]) was 95% (active); in assay [3] (setting [8]) it was 99% (active); in assay [3] (at 50.0 µM), 88.8% (active); in assay [4] (setting [7]), 87% (active); in assay [4] (setting [8]) it was 96% (active); in assay [4] (at 50.0 µM), 91% (active). The growth inhibition in assay [5] (setting [7]) is 94% (active); in assay [5] (setting [8]) it was 98% (active); in assay [5] (at 50.0 µM), 89.5% (active); in assay [6] (setting [7]), 97% (active); in assay [6] (setting [8]), 99% (active); in assay [6] (at 50.0 µM), 91.8% (active).

For `O=c1oc2ccccc2c(O)c1C(c1ccc(-c2ccccc2)cc1)c1c(O)c2ccccc2oc1=O`, the growth inhibition was 9% in assay [1] (setting [7]); 52% in assay [1] (setting [8]); 78.1% (active) in assay [1] (at 50.0 µM); 7% in assay [2] (setting [7]); 97% (active) in assay [2] (setting [8]); 89.8% (active) in assay [2] (at 50.0 µM). The growth inhibition in assay [3] (setting [7]) was -16%; in assay [3] (setting [8]), 97% (active); in assay [3] (at 50.0 µM) it was 81.6% (active); in assay [4] (setting [7]), 19%; in assay [4] (setting [8]) it was 97% (active); in assay [4] (at 50.0 µM), 85.2% (active). In addition, the growth inhibition was 14% in assay [5] (setting [7]); 97% (active) in assay [5] (setting [8]); 77.5% (active) in assay [5] (at 50.0 µM); 16% in assay [6] (setting [7]); 88% (active) in assay [6] (setting [8]); 89.3% (active) in assay [6] (at 50.0 µM).

With `Cc1ccc(C(=O)CCl)o1`, the growth inhibition in assay [1] (setting [7]) is -114%; in assay [1] (setting [8]), 97% (active); in assay [1] (at 50.0 µM), 98.7% (active); in assay [2] (setting [7]), -29%; in assay [2] (setting [8]), 98% (active); in assay [2] (at 50.0 µM), 99.7% (active). The growth inhibition in assay [3] (setting [7]) is -46%; in assay [3] (setting [8]), 94% (active); in assay [3] (at 50.0 µM), 76% (active); in assay [4] (setting [7]) it was -54%; in assay [4] (setting [8]), 77% (active); in assay [4] (at 50.0 µM), 71.4% (active). Moreover, the growth inhibition was -34% in assay [5] (setting [7]); 98% (active) in assay [5] (setting [8]); 99.2% (active) in assay [5] (at 50.0 µM); -96% in assay [6] (setting [7]); 95% (active) in assay [6] (setting [8]); 98.5% (active) in assay [6] (at 50.0 µM).

Take `CNCC(O)c1cn(C)c2ccccc12` (configuration not stated): the growth inhibition in assay [1] (setting [7]) was 4%; in assay [1] (setting [8]), 0%; in assay [1] (at 50.0 µM), 45%; in assay [2] (setting [7]) it was 4%; in assay [2] (setting [8]), 3%; in assay [2] (at 50.0 µM), 20.6%. Moreover, the growth inhibition is 3% in assay [3] (setting [7]); 5% in assay [3] (setting [8]); 25.1% in assay [3] (at 50.0 µM); 6% in assay [4] (setting [7]); 2% in assay [4] (setting [8]); 22.1% in assay [4] (at 50.0 µM). Further, the growth inhibition in assay [5] (setting [7]) is 4%; in assay [5] (setting [8]), 0%; in assay [5] (at 50.0 µM), 48.9%; in assay [6] (setting [7]), 0%; in assay [6] (setting [8]), -2%; in assay [6] (at 50.0 µM), 40.9%.

With `CCCCCCCCCCCC(=O)[O][Hg][c]1ccccc1`, the growth inhibition was 99% (active) in assay [1] (setting [7]); 99% (active) in assay [1] (setting [8]); 99.4% (active) in assay [1] (at 50.0 µM); 100% (active) in assay [2] (setting [7]); 100% (active) in assay [2] (setting [8]); 99.7% (active) in assay [2] (at 50.0 µM). Besides, the growth inhibition is 100% (active) in assay [3] (setting [7]); 99% (active) in assay [3] (setting [8]); 99.7% (active) in assay [3] (at 50.0 µM); 99% (active) in assay [4] (setting [7]); 99% (active) in assay [4] (setting [8]); 99.4% (active) in assay [4] (at 50.0 µM). Further, the growth inhibition was 99% (active) in assay [5] (setting [7]); 99% (active) in assay [5] (setting [8]); 99.5% (active) in assay [5] (at 50.0 µM); 99% (active) in assay [6] (setting [7]); 99% (active) in assay [6] (setting [8]); 99.7% (active) in assay [6] (at 50.0 µM).

`C=Cc1cc(OC)c2c(c1)c(=O)oc1c2cc(OC)c2c(O)ccc(C3OC(C)C(O)C(C)(O)C3O)c21` (configuration not stated): the growth inhibition in assay [1] (setting [7]) was 96% (active); in assay [1] (setting [8]), 97% (active); in assay [1] (at 50.0 µM), 90.8% (active); in assay [2] (setting [7]), 97% (active); in assay [2] (setting [8]) it was 97% (active); in assay [2] (at 50.0 µM), 91.8% (active). Moreover, the growth inhibition in assay [3] (setting [7]) was 97% (active); in assay [3] (setting [8]), 98% (active); in assay [3] (at 50.0 µM), 90.3% (active); in assay [4] (setting [7]), 97% (active); in assay [4] (setting [8]) it was 97% (active); in assay [4] (at 50.0 µM), 90.1% (active). Also, the growth inhibition is 97% (active) in assay [5] (setting [7]); 98% (active) in assay [5] (setting [8]); 89.4% (active) in assay [5] (at 50.0 µM); 96% (active) in assay [6] (setting [7]); 96% (active) in assay [6] (setting [8]); 89.9% (active) in assay [6] (at 50.0 µM).

Consider `C[N+](C)(C)CC1CCC(C[N+](C)(C)C)C1=O` (configuration not stated), for which the growth inhibition in assay [1] (setting [7]) is -1%; in assay [1] (setting [8]), 6%; in assay [1] (at 50.0 µM) it was -1.75%; in assay [2] (setting [7]), 11%; in assay [2] (setting [8]) it was 26%; in assay [2] (at 50.0 µM), -1.05%. In addition, the growth inhibition is 0% in assay [3] (setting [7]); -47% in assay [3] (setting [8]); -4.05% in assay [3] (at 50.0 µM); -7% in assay [4] (setting [7]); 5% in assay [4] (setting [8]); 16.3% in assay [4] (at 50.0 µM). Further, the growth inhibition in assay [5] (setting [7]) is -2%; in assay [5] (setting [8]), 6%; in assay [5] (at 50.0 µM) it was 27.5%; in assay [6] (setting [7]), -3%; in assay [6] (setting [8]) it was 3%; in assay [6] (at 50.0 µM) it was -14.2%.
